Laboratory results published in PubChem BioAssay AID623970 (The Scripps Research Institute Molecular Screening Center, 2012).

Assay: compound-DNA interaction, SYBR readout – biochemical, fluorescence, artefact control for HCV NS3 helicase inhibitor project, late-stage follow-up (AID 623970)
Details: DNA binding, SYBR dye displacement fluorescence; in the data active = IC50 below about 90 µM; inactive = the rest

IC50, inactive:
Cc1ccc2nc(-c3ccc4nc(-c5ccc(NC(=O)c6ccncc6)cc5)sc4c3)sc2c1S(=O)(=O)O > 100 µM
Cc1ccc2nc(-c3ccc4nc(-c5ccc(NC(=O)c6ccc(F)cc6)cc5)sc4c3)sc2c1S(=O)(=O)O > 100 µM
COc1cccc2c(=O)c3cc(Cl)cc(C(=O)Nc4cc(Cl)ccn4)c3[nH]c12 > 100 µM
CC(=O)Nc1ccc(-c2nc3ccc(-c4nc5ccc(C)c(S(=O)(=O)O)c5s4)cc3s2)cc1 > 100 µM
COc1ccc(C(=O)Nc2ccc(-c3nc4ccc(-c5nc6ccc(C)c(S(=O)(=O)O)c6s5)cc4s3)cc2)cc1 > 100 µM
